Compound activity: PubChem, Broad Institute
C-LANA FP – blocks KSHV LANA C-terminal domain binding to DNA | MBP-C-LANA/FAM-LBS DNA binding, fluorescence polarization | inhibition, % at 9 µM | hit rate 0.078% among 340,000 | AID 504423;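 active means highest replicate inhibition at or above 60% at 9 µM, even if other replicates fall short; inactive means all replicates below 60% inhibition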
Keap1 Nrf2 FP – Keap1-Nrf2 (human) interaction inhibition; Q14145; Keap1 Kelch-Nrf2 peptide fluorescence polarization, 1536-well; inhibition, % at 9.4 µM; hit rate 0.15% among 340,000; in the data active means inhibition above about 12%;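 further: human Keap1 Kelch domain with fluorescein labeled Nrf2 9mer peptide probe; higher means more block of Keap1 binding to Nrf2 peptide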
HDAC3 inhib – blocks human histone deacetylase 3. O15379. recombinant HDAC3, fluorogenic peptide/trypsin coupled, fluorescence. inhibition, % at 8.3 µM. hit rate 0.15% among 320,000. AID 2718; in the data active means inhibition above about 26%, passing the limit was not always enough
Glyco luc inh – N-linked glycosylation inhibition | D54 ERlucT glycosylation luciferase reporter, 24 h; percent of 100 nM tunicamycin response | reporter increase, % at 12.5 µM | hit rate 0.23% among 360,000 | AID 588692;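 active means mean luciferase reporter signal, scaled so untreated is 0 and the glycosylation-blocking control 100, at or above a set limit in every replicate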;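 further: luciferase carries N-glycosylation sites so blocking glycosylation raises the light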
NSD2 inh – blocks human histone methyltransferase NSD2. NSD2 peptide methylation, AlphaScreen, 120 min. inhibition, % at 12.5 µM. hit rate 0.54% among 310,000. AID 743445; in the data active means inhibition above about 50%
CASP6 VEID inh – inhibitors of human caspase-6; hit rate 0.53% among 350,000; AID 686996; inhibition, % at 12.5 µM; purified caspase-6, Z-VEID-R110 cleavage fluorescence;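 active means mean inhibition across replicates at least about 35%, with every replicate also reaching that limit, limit read from the data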
Hits are given with their value; n = inactive; x = no result given. This is a sample that favours compounds with a hit; in the whole collection about 1.1% have one here.

SMILES | C-LANA FP | Keap1 Nrf2 FP | HDAC3 inhib | Glyco luc inh | NSD2 inh | CASP6 VEID inh
CC(C)C(=O)N1CCN(c2ccccc2NC(=O)c2cccc3ccccc23)CC1 | n | n | n | n | n | 60
C[C@@H]1CN([C@@H](C)CO)C(=O)c2cc(-c3cncnc3)cnc2O[C@@H]1CN(C)C(=O)CN1CCOCC1 | x | x | x | x | x | n
COc1ccc(C(=O)NC2=Nc3ccccc3N=C(C)C2c2ccccc2)cc1 (stereo unspecified) | n | n | 76.6 | n | n | n
O=C(O)c1cccc(NC(=O)c2cn(-c3ccccc3)nc2-c2ccc([N+](=O)[O-])cc2)c1 | n | n | n | n | n | n
NS(=O)(=O)c1ccc(NC(=O)C2Cc3ccccc3CN2C(=O)c2ccco2)cc1 (stereo unspecified) | n | n | n | n | n | 45
Cc1csc(/C(=N/OC(=O)c2ccco2)C(N)=O)n1 | n | n | 28 | n | n | n
C[C@H](CO)N1C[C@H](C)[C@@H](CN(C)Cc2ccc(C(F)(F)F)cc2)Oc2ccc(NC(=O)Cc3cn(C)c4ccccc34)cc2C1=O | x | x | x | x | x | n
C[C@H](CO)N1C[C@H](C)[C@H](CN(C)C(=O)Nc2cc(F)ccc2F)Oc2ncc(-c3cccc(F)c3)cc2C1=O | x | x | x | x | x | n
COc1ccc2nc(SCC(=O)Nc3cc(C)on3)c(C#N)cc2c1 | n | n | n | n | n | n
Cc1cccc([C@@H]2[C@@H]3C(=O)N(Cc4ccccc4)C(=O)[C@@H]3[C@]3(Cc4ccccc4)C(=O)N(c4cccc(F)c4)C(=O)N23)c1 | n | n | n | 33.5 | x | n
COc1cc(-c2nnc(COC(=O)c3ccc([N+](=O)[O-])o3)o2)cc(OC)c1OC | x | x | x | n | n | 58
O=C(CSCc1ccco1)c1ccc(Cl)s1 | x | x | 90.2 | x | x | x
CC1(C)CC2(C)OC2C2(C1)N=NC(=Nc1ccccc1)O2 (stereo unspecified) | x | x | x | 45.2 | n | x
C[C@@H]1CN([C@@H](C)CO)C(=O)c2cc(NC(=O)CCN3CCOCC3)ccc2O[C@@H]1CN(C)CC1CC1 | x | x | x | x | x | n
O=C(NC1CCCCC1)c1ccc([N+](=O)[O-])o1 | n | n | n | 41.0 | n | x
O=C(Oc1ccc2ccc(=O)oc2c1)c1cccs1 | n | n | 30.4 | n | n | n
COc1cccc(-n2c(-c3ccccc3)c[nH]c2=S)c1 | n | n | n | n | n | n
COc1cc(N)c2ncccc2c1Cl | n | n | x | n | n | 56
COc1cccc(N2CC(O)=C(c3nc4ccccc4c(=O)[nH]3)C2=N)c1 | n | n | n | 36.2 | x | x
Oc1ccc(/C=N/N=C/c2ccc(O)c(O)c2)cc1O | 77 | n | n | n | x | 68
O=C(C[C@@H]1C[C@@H]2c3cc(NC(=O)NC4CCCCC4)ccc3O[C@@H]2[C@H](CO)O1)NCc1ccccn1 | x | x | x | x | x | n
COc1ccccc1-c1c(C#N)c(N)nc2c1CCc1ccccc1-2 | n | n | n | 32 | n | x
COc1cc(O)c(C(=O)/C=C/c2ccccc2)c(OC)c1 | n | n | n | 42 | x | n
CN(C)c1ccc(O)c2c1CC1CC3[C@@H](N(C)C)C(=O)C(C(N)=O)=C(O)[C@]3(O)C(=O)C1=C2O (stereo partly specified) | 77 | n | n | n | x | 66
COc1ccc(C(=O)NCCN(C)C)c2nc3ccccc3cc12 | n | n | x | 54.3 | n | n
SMILES | C-LANA FP | Keap1 Nrf2 FP | HDAC3 inhib | Glyco luc inh | NSD2 inh | CASP6 VEID inh
Cc1ccnc(NC(=O)c2ccc(NC(=O)CC3SC(N4CCCC4)=NC3=O)cc2)c1 (stereo unspecified) | n | n | n | n | n | n
COc1ccc(Cl)cc1S(=O)(=O)NC(C)C(=O)NCCCN1CCOCC1 (stereo unspecified) | x | x | x | x | n | x
C[C@H]1CN([C@@H](C)CO)C(=O)c2cc(NC(=O)NC3CCCCC3)ccc2O[C@H]1CN(C)C(=O)Nc1cccc2ccccc12 | x | x | x | x | x | n
CC(=O)c1ccc(N2C(=O)C3C(C2=O)C(C(=O)c2ccc(Cl)cc2)N2CCCC32)cc1 (stereo unspecified) | x | x | x | x | n | x
O=C(c1cnn(C(=O)c2ccc(O)cc2)c1)c1ccccc1O | x | x | 76 | x | n | n
O=C(c1ncn(Cc2ccccc2)c1C(=O)N1CCN(c2ccccc2)CC1)N1CCN(c2ccccc2)CC1 | n | n | n | 50 | x | n
CCCn1nc([N+](=O)[O-])c(C(C#N)c2nc3ccccc3o2)c(Cl)c1=O (stereo unspecified) | n | n | n | n | n | x
O=C(Nc1ccc2ccccc2n1)c1ccccc1Cl | n | n | n | n | n | n
O=C(Nc1cccc(C(F)(F)F)c1)c1cccc(NS(=O)(=O)c2ccc(O)c(C(=O)O)c2)c1 | n | n | n | n | n | 39
C[C@H]1CN([C@@H](C)CO)C(=O)c2cccc(NC(=O)Nc3ccc(F)cc3)c2O[C@@H]1CN(C)C(=O)Nc1ccc(C(F)(F)F)cc1 | x | x | x | x | x | n
O=C(N/N=C/c1cc(Br)c(O)c(Br)c1O)c1cccnc1 | n | n | x | n | n | 40
O=C1Nc2c(Cl)cc(Cl)cc2C1=O | n | n | x | n | 118 | n
CNC[C@@H]1Oc2ccc(NS(=O)(=O)c3ccc(F)cc3)cc2CC(=O)N([C@@H](C)CO)C[C@H]1C | x | x | x | x | x | n
CC(C)(C)c1cc[n+](-c2nc([O-])sc2C=O)cc1 | n | n | n | n | n | n
C[C@@H]1CN([C@@H](C)CO)C(=O)c2cc(NS(C)(=O)=O)ccc2O[C@@H]1CN(C)Cc1ccc(C(=O)Nc2ccccc2N)cc1 | x | x | x | x | x | n
CC(C)[C@H](NC(=O)OCc1ccccc1)C(=O)OCC(=O)N1CCN(c2ccc(F)cc2)CC1 | n | n | n | n | n | n
CCOC(=O)c1c(C)oc2c1C(=O)c1ccccc1C2=O | n | n | n | n | n | n
Cc1ccc(-c2ccc3c(c2)O[C@H](CN(C)C(=O)CN(C)C)[C@@H](C)CN([C@@H](C)CO)S3(=O)=O)cc1 | x | x | x | x | x | n
C[C@H](NC(=O)[C@@H]1[C@@H](CO)[C@@H]2Cn3c(ccc(-c4ccccc4F)c3=O)[C@H]1N2)c1ccccc1 | x | x | x | x | x | n
COc1ccc(OCC(=O)NCCCn2ccnc2)cc1 | n | n | n | n | n | n
COc1ccc(C2Nc3ccc4ccccc4c3-c3c2c(=O)oc2ccccc32)cc1 (stereo unspecified) | n | n | n | 108.8 | n | x
O=C(Nc1ccccc1O)c1ccc(Cl)cc1 | n | n | 90.7 | n | n | x
Cc1cccn2c(=O)c3cc(C(=O)NCc4ccco4)c(=N)n(CCc4ccccc4)c3nc12 | n | n | x | 53 | n | n
